From PubChem BioAssay
This is one part of a sample in which hits are shown more often than they occur.
NPSR antag – blocks cAMP signaling of the human neuropeptide S receptor; CHO-NPSR cells, cAMP TR-FRET, antagonist mode; AID 1461; 220,000 compounds, 1% hits; Q6W5P4; Potency, µM (titrated, usually from 38.3 µM), for inactives: at the top dose activity change, negative = inhibition, actives largely listed as inhibitors; further: nearly all actives have a fitted effect of over 50% in size
Target sequence (Q6W5P4 whole entry, looked up): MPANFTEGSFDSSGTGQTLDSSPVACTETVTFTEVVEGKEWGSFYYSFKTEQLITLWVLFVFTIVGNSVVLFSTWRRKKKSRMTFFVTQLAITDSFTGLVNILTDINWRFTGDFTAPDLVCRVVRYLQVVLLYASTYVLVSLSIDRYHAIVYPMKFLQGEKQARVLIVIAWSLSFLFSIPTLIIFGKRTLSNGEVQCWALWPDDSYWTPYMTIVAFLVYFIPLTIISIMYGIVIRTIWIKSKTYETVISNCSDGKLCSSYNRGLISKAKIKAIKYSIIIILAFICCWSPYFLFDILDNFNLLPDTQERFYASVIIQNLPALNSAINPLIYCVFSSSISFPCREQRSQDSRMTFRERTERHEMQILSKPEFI
ERK EGF block – inhibitors of EGF-stimulated ERK signaling pathway | AID 1454 | HEK293-V1b, EGF-stimulated phospho-ERK AlphaScreen | Potency, µM (doses to about 11.5 µM), without a hit: at the top dose activity change, negative = inhibition, most hits filed as inhibitors | 130,000 compounds, 0.41% hits;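 further: plate controls were stimulated vehicle wells for no effect and unstimulated vehicle basal for full effect; nearly all actives have a fitted effect of over 55% in size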
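Stably V1b-transfected HEK293 cells; 30 min compound, then EGF 25 nM final for 5 min at 37C; 10 min lysis; phospho-ERK by AlphaScreen after 5 hr beads at room temperature.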
IMPase Li inh – cell-permeable IMPase inhibitors with lithium potentiation; AID 1457; CHO-M1 cells, IP1 TR-FRET (IP-One), carbachol + lithium; Potency, µM (top dose mostly 59.4 µM), inactives show at the highest dose activity, negative = IMPase inhibition, actives largely listed as inhibitors; 210,000 compounds, 0.35% hits;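 further: IP1 builds up when IMPase is blocked and the TR-FRET signal falls; plate controls were basal vehicle for no effect and high inhibitor control for full effect; nearly all actives have a fitted effect of over 50% in size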
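Readout is a homogeneous TR-FRET IP1 immunoassay (Ex 320, Em 665 and 620), where raised cytosolic IP1 lowers signal. Cells were CHO-M1 treated 30 min at 37C with test compounds plus a little lithium; AC50 values came from Hill-equation fitting.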
* = called active by the depositor; [ ] = remark or other dose. The call rests on the fitted dose curve; in most records, active means well fitted curve in the direction sought with a large enough effect; inconclusive means small, poorly fitted or top-dose-only effect, or another doubt; inactive means no such curve, though single readings can be large; an effect the other way counts as inactive or inconclusive. Unless noted, on the % scale 0 is the no-effect control and ±100 the full control effect; potency means the concentration at half of the fitted maximal effect.

Screening CC(=S)/C=C1\Sc2ccccc2N1C returned NPSR antag -14.5%[46.1 µM] and IMPase Li inh 5.0%[38.3 µM].
Screening C/C(=N/S(=O)(=O)c1ccc(Cl)c(Cl)c1)OCC(C)(C)C returned IMPase Li inh 3.3%.
For S=c1[nH]cnc2sc(Nc3ccccc3)nc12 the results were NPSR antag 44.5% and ERK EGF block 4.6%[57.5 µM].
`COc1ccc(C(=O)N2CCC[C@@]3(CCN(Cc4ccc(C#N)cc4)C3)C2)cc1` gave ERK EGF block -7.2% and IMPase Li inh 4.9%.
`CN(C)C(=O)c1ccc(-c2ccc3ncnc(N(C)Cc4ccco4)c3c2)cc1` gave IMPase Li inh 11.9%.
O=C(Nc1ccc([N+](=O)[O-])cc1Cl)c1cc(Cl)ccc1O was read as NPSR antag -13.8%[46.1 µM], ERK EGF block -10.4% and IMPase Li inh 20.3%.
O=C(/C(=C/c1ccc(Cl)cc1)c1nc2ccccc2[nH]1)c1ccccc1 was read as NPSR antag inconclusive and IMPase Li inh 14.6%[38.3 µM].
`O=C(/C=C/c1ccco1)NC(=S)Nc1cccc(-c2nc3ccccc3o2)c1` gave NPSR antag 1.58µM* and IMPase Li inh 7.2%[38.3 µM].
`O=c1oc2ccccc2c(O)c1/C=N/c1nc(-c2ccc(O)c(O)c2)cs1` gave IMPase Li inh -14.7%.
Screening COc1ccc(-c2cn[nH]c2-c2ccc(OCc3ccccc3)cc2O)cc1OC returned NPSR antag -42.0% and ERK EGF block 22.4µM*.
CC(=O)C1=C(C)NC(SCC(=O)c2ccccc2)=C(C#N)C1CC(C)C (stereo not drawn) was read as NPSR antag -5.2%[46.1 µM] and IMPase Li inh 10µM*.
O=c1c(-c2cc(F)cc(F)c2)nc2cnc(N3CCNCC3)nc2n1CCc1ccccc1 was read as ERK EGF block -4.1% and IMPase Li inh 4.7%.
CC(=O)N1CCC2(CCCN(c3cccc(-c4ccccc4)c3)C2)CC1 was read as ERK EGF block 9.4% and IMPase Li inh 2.1%.
`C=CCOc1cccc(C2C(C(=O)c3ccc(C)o3)=C(O)C(=O)N2c2nccs2)c1` (stereo not drawn) gave NPSR antag 5.01µM*.
`CCCCOc1ccc(-c2c(C(=O)Nc3ccccc3)c(C)[nH]c(=S)c2C#N)cc1` gave NPSR antag 10µM*, ERK EGF block 2.6% and IMPase Li inh 8.91µM*.
Screening CN(C)Cc1ccccc1-c1cc(N(C)C)ncn1 returned ERK EGF block 15.2% and IMPase Li inh -1.9%.
Screening Cc1cccnc1Nc1nc(-c2ccc(O)cc2O)cs1 returned NPSR antag -19.4%[46.1 µM].
Screening Cc1ccc(-c2nc3ccccc3o2)cc1NC(=S)NC(=O)/C=C/c1ccco1 returned NPSR antag -19.6%[46.1 µM] and IMPase Li inh 1.2%[38.3 µM].
For FC(F)(F)c1nnc2c(Sc3ccc(Cl)cc3)nc3ccccc3n12 the results were NPSR antag inconclusive and IMPase Li inh 17.8µM*.
Cc1ccc(NN2C(=O)C=C(c3ccc(Cl)cc3)C2=O)cc1 was read as NPSR antag 7.94µM* and IMPase Li inh 50.6%[38.3 µM].
For CCOc1ccc(C2C(C(=O)c3ccco3)=C(O)C(=O)N2Cc2cccnc2)cc1 (stereo not drawn) the results were NPSR antag 2.8%[46.1 µM] and IMPase Li inh -7.5%[38.3 µM].
CN=C1N[C@H](c2ccccc2)N(c2ccccc2)S1 was read as ERK EGF block -17.3% and IMPase Li inh 39.4%.
`Nn1c(SCC(=O)NC2CCCCC2)nnc1-c1ccc(Cl)cc1` gave NPSR antag 16.3%[46.1 µM], ERK EGF block 7.0% and IMPase Li inh 3.4%.
COCCCn1c(SCC(=O)Nc2ccc(C)cc2)nc2ccccc2c1=O was read as NPSR antag 20.4%, ERK EGF block -5.7% and IMPase Li inh -1.3%.
COc1ccc(Oc2c(Cl)cnn(-c3ccc(Cl)c(Cl)c3)c2=O)cc1 was read as NPSR antag 10µM* and IMPase Li inh -11.0%.
`COc1cccc(C(=O)Oc2c(CN3CCOCC3)cc(Cl)c3cccnc23)c1` gave NPSR antag 10µM* and IMPase Li inh 38.7%[38.3 µM].
For CC(=O)OCC(=O)[C@@]12OC3(CCCC3)O[C@@H]1C[C@H]1[C@@H]3CCC4=CC(=O)C=C[C@]4(C)[C@@]3(F)[C@@H](O)C[C@@]12C the results were NPSR antag 3.98µM* and IMPase Li inh 9.2%.
COc1c(-c2coc3cc4c(cc3c2=O)CC(O)C(C)(C)O4)ccc2c1C=CC(C)(C)O2 (stereo not drawn) was read as ERK EGF block 12.6µM* and IMPase Li inh 17.1%.
Screening CCOC(=O)c1sc(=NC(=O)c2cccc(OC)c2)n(C)c1C returned NPSR antag 10µM*.
Screening CC1=NN(c2ccccc2)C(=O)[C@@H]1N=Nc1ccc(S(N)(=O)=O)cc1 returned IMPase Li inh 6.0%.
For CN=C(NC#N)NCCSC[C@H]1N=CN=C1C the results were ERK EGF block 7.1%[25.7 µM] and IMPase Li inh -12.8%.
CS(=O)(=O)N1CCN(C(=O)c2cc(-c3cccnc3)nc3ccc(Br)cc23)CC1 was read as NPSR antag -1.3%, ERK EGF block -9.7% and IMPase Li inh -16.9%.
`CCOc1ccc(C2C(C(=O)c3ccco3)=C(O)C(=O)N2CCCn2ccnc2)cc1` (stereo not drawn) gave NPSR antag -4.8%[46.1 µM] and IMPase Li inh -14.6%[38.3 µM].
Screening O=C(O)[C@@H]1[C@H](C(=O)O)[C@H]2C(=O)C=C[C@H]1N2Cc1ccccc1 returned IMPase Li inh 9.5%.
Cc1noc(C)c1-c1nccc(-n2ccnc2)n1 was read as ERK EGF block 17.0% and IMPase Li inh 1.7%.
Screening COC(=O)[C@@H]1C[C@H]1[C@@H](NC(=O)Oc1ccc(F)cc1)c1ccccc1 returned ERK EGF block 8.1% and IMPase Li inh -4.1%.
O=S(=O)(Nc1ncnc2sc3c(c12)CCC3)c1ccc2ccccc2c1 was read as NPSR antag -3.0%[46.1 µM] and IMPase Li inh 2.0%[38.3 µM].
Screening CC1=NOC(=O)/C1=C/c1ccc(O)cc1 returned NPSR antag -10.3%, ERK EGF block 12.6% and IMPase Li inh 12.0%.
CCCc1nc(SCC(=O)Nc2nc3c(s2)CCCC3)c2ccccc2n1 was read as NPSR antag -10.1%[46.1 µM] and IMPase Li inh 12.6µM*.
Screening N#C/C(=N\Nc1cccc(C(F)(F)F)c1)C(=O)c1csc(-c2cccnc2)n1 returned NPSR antag 10µM* and ERK EGF block 4.7%[57.5 µM].
For O=C(c1csnn1)N1CCC2(CC1)CCN(C(c1ccccc1)c1ccccc1)CC2 the results were ERK EGF block -0.2% and IMPase Li inh 15.2%.
COc1ccc(CCNC(=O)CC(c2ccccc2)c2cccc(C)c2O)cc1OC (stereo not drawn) was read as NPSR antag 1µM*, ERK EGF block inconclusive and IMPase Li inh 6.9%.
For OC[C@H](S)CS the results were IMPase Li inh 16.8%.
`CC(C)C1COc2cc3oc(=O)ccc3cc2O1` (stereo not drawn) gave ERK EGF block 16.2% and IMPase Li inh 5.1%.
`CCOc1ccc(NC(=O)Nc2cc(-c3ccccc3)sc2C(=O)OC)cc1` gave NPSR antag -12.7%[46.1 µM], ERK EGF block 2.5% and IMPase Li inh 11.2%.
